# Source: PubChem BioAssay (NCI)
# Compounds without any hit were thinned out: in the full panel of roughly 79,000, 15% have a hit. Values without a mark were called inactive. The source made the active and inactive calls. No stated cut-off is given here; in the data, active means growth inhibition above about 70%; inactive means the rest.
# Key:
# [1] = NCI Yeast Anticancer Drug Screen. Data for the mec2-1 strain (AID 157); settings: S. cerevisiae mec2-1 strain, stronger effect = higher value
# Summary of the method: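 Growth inhibition is read against vehicle-treated controls after compound exposure of the mec2-1 yeast strain, which is defective in DNA damage repair or cell cycle control.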
# [2] = NCI Yeast Anticancer Drug Screen. Data for the rad14 strain (AID 159);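 further: 0% = growth of vehicle-treated control cultures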; settings: S. cerevisiae rad14 strain growth inhibition, stronger effect = higher value
# Summary of the method: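 Test compounds were applied to a repair-deficient yeast strain. Its growth was then compared with that of cultures given vehicle alone, and inhibition was expressed relative to those controls.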
# [3] = NCI Yeast Anticancer Drug Screen. Data for the sgs1 mgt1 strain (AID 161);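 further: 0% = growth of cultures given vehicle only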; settings: S. cerevisiae sgs1 mgt1 strain, stronger effect = higher value
# Summary of the method: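 Percent growth inhibition was derived by comparing compound-exposed mutant yeast with vehicle-exposed cultures. The strain carries alterations in DNA damage repair.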
# [4] = NCI Yeast Anticancer Drug Screen. Data for the CLN2oe strain (AID 163);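 further: 0% = growth of vehicle-only control cultures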; settings: S. cerevisiae CLN2oe strain, stronger effect = higher value
# Summary of the method: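 Compound-treated yeast; growth vs vehicle ctrl = % inhibition. Genetically altered strain (cell-cycle control).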
# [5] = NCI Yeast Anticancer Drug Screen. Data for the cln2 rad14 strain (AID 165);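 further: 0% = growth equal to vehicle treated cultures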; settings: S. cerevisiae cln2 rad14 strain, stronger effect = higher value
# Summary of the method: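 Growth inhibition, relative to vehicle-treated controls, is the read-out. The test organism is a yeast strain with defined genetic alterations, cln2 rad14.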
# [6] = NCI Yeast Anticancer Drug Screen. Data for the bub3 strain (AID 167); settings: S. cerevisiae bub3 mutant strain, stronger effect = higher value
# Summary of the method: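 Yeast carrying a defined mutation is treated with each compound, and growth is compared with that of vehicle-exposed cells to give inhibition.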
# [7] = NCI Yeast Anticancer Drug Screen. Data for the wt2 strain (AID 169);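 further: 0% = growth of vehicle-treated yeast cultures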; settings: S. cerevisiae wt2 strain growth inhibition, stronger effect = higher value
# Summary of the method: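 Compound exposure of yeast; growth compared with vehicle controls; inhibition reported.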
# [8] = NCI Yeast Anticancer Drug Screen. Data for the mlh1 strain (AID 171);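 further: 0% = growth of vehicle-treated control cultures of the same strain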; settings: S. cerevisiae mlh1 strain growth inhibition, stronger effect = higher value
# Summary of the method: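 Compounds are applied to a genetically altered yeast strain, and its growth is compared with that of vehicle-treated cultures to give percent inhibition.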
# [9] = NCI Yeast Anticancer Drug Screen. Data for the mlh1 rad18 strain (AID 175); settings: S. cerevisiae mlh1 rad18 strain growth inhibition, stronger effect = higher value
# Summary of the method: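 Cells of a genetically altered yeast strain, deficient in DNA damage repair, were treated with compound. Their growth was then compared with that of vehicle-treated cultures to give inhibition.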
# [10] = NCI Yeast Anticancer Drug Screen. Data for the rad18 strain (AID 177); settings: S. cerevisiae rad18 mutant growth inhibition, stronger effect = higher value
# Summary of the method: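 Compounds are applied to a repair-deficient yeast strain, and growth is compared with that of vehicle-treated cultures to give percent inhibition.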
# [11] = NCI Yeast Anticancer Drug Screen. Data for the rad52 strain (AID 147);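 further: 0% = growth of vehicle-treated control cultures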; settings: S. cerevisiae rad52 mutant growth inhibition, stronger effect = higher value
# Summary of the method: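 DNA repair-defective yeast; compound exposure; growth scored against vehicle controls.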
# [12] = NCI Yeast Anticancer Drug Screen. Data for the wt1 strain (AID 149);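 further: 0% = growth of vehicle-treated wt1 cultures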; settings: S. cerevisiae wt1 strain (SPY 50644) growth inhibition, stronger effect = higher value
# Summary of the method: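 wt1 yeast, compound-treated; % growth inhibition vs vehicle control.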
# [13] = NCI Yeast Anticancer Drug Screen. Data for the rad50EPP+ strain (AID 151);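 further: 0% = growth of vehicle-treated control cultures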; settings: S. cerevisiae rad50 mutant strain, stronger effect = higher value
# Summary of the method: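 rad50EPP+ yeast treated with test compounds. Readout: growth vs vehicle control.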
# [14] = NCI Yeast Anticancer Drug Screen. Data for the rad50 strain (AID 155);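 further: 0% = growth of vehicle-only cultures of the same strain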; settings: S. cerevisiae rad50 strain growth inhibition, stronger effect = higher value
# Summary of the method: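 Genetically altered yeast (DNA repair pathway); compound treatment; growth inhibition vs vehicle ctrl.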
# [15] = at 5.0 µM (retest, dose inferred, filed as 0.5)
# [16] = at 50.0 µM (retest, dose inferred, filed as 5.0)
structure (smiles),measurement,setting,value
COc1cc(N(C)C)ccc1/C=C\c1ccnc2ccccc12,growth inhibition,[1]; at 100.0 µM,0%
same,growth inhibition,[2]; at 1.2 µM,-5%
same,growth inhibition,[2]; at 3.7 µM,-4%
same,growth inhibition,[2]; at 11.0 µM,0%
same,growth inhibition,[2]; at 33.0 µM,6%
same,growth inhibition,[2]; at 100.0 µM,37%
same,growth inhibition,[3]; [15],0%
same,growth inhibition,[3]; [16],64%
same,growth inhibition,[3]; at 50.0 µM,-4.05%
same,growth inhibition,[4]; at 1.2 µM,-11%
same,growth inhibition,[4]; at 3.7 µM,-13%
same,growth inhibition,[4]; at 11.0 µM,-18%
same,growth inhibition,[4]; at 33.0 µM,-15%
same,growth inhibition,[4]; at 100.0 µM,-9%
same,growth inhibition,[5]; [15],-17%
same,growth inhibition,[5]; [16],-13%
same,growth inhibition,[5]; at 50.0 µM,-3.5%
same,growth inhibition,[6]; at 1.2 µM,-5%
same,growth inhibition,[6]; at 3.7 µM,-11%
same,growth inhibition,[6]; [15],-14%
same,growth inhibition,[6]; at 11.0 µM,-14%
same,growth inhibition,[6]; at 33.0 µM,-10%
same,growth inhibition,[6]; [16],-3%
same,growth inhibition,[6]; at 50.0 µM,-5.95%
same,growth inhibition,[6]; at 100.0 µM,4%
same,growth inhibition,[7]; at 1.2 µM,-4%
same,growth inhibition,[7]; at 3.7 µM,-7%
same,growth inhibition,[7]; at 11.0 µM,-4%
same,growth inhibition,[7]; at 33.0 µM,16%
same,growth inhibition,[7]; at 100.0 µM,31%
same,growth inhibition,[8]; at 1.2 µM,-1%
same,growth inhibition,[8]; at 3.7 µM,-6%
same,growth inhibition,[8]; at 11.0 µM,3%
same,growth inhibition,[8]; at 33.0 µM,22%
same,growth inhibition,[8]; at 100.0 µM,38%
same,growth inhibition,[9]; [15],-8%
same,growth inhibition,[9]; [16],32%
same,growth inhibition,[9]; at 50.0 µM,2.15%
same,growth inhibition,[10]; at 1.2 µM,-4%
same,growth inhibition,[10]; at 3.7 µM,-2%
same,growth inhibition,[10]; at 11.0 µM,-1%
same,growth inhibition,[10]; at 33.0 µM,9%
same,growth inhibition,[10]; at 100.0 µM,14%
CN(C)c1ccc(N=Nc2ccccn2)cc1,growth inhibition,[11]; at 1.2 µM,-15%
same,growth inhibition,[11]; at 3.7 µM,-12%
same,growth inhibition,[11]; at 11.0 µM,15%
same,growth inhibition,[11]; at 33.0 µM,89% (active)
same,growth inhibition,[11]; at 100.0 µM,94% (active)
same,growth inhibition,[12]; at 1.2 µM,-21%
same,growth inhibition,[12]; at 3.7 µM,31%
same,growth inhibition,[12]; at 11.0 µM,29%
same,growth inhibition,[12]; at 33.0 µM,87% (active)
same,growth inhibition,[12]; at 100.0 µM,94% (active)
same,growth inhibition,[13]; at 1.2 µM,-88%
same,growth inhibition,[13]; at 3.7 µM,-118%
same,growth inhibition,[13]; at 11.0 µM,-85%
same,growth inhibition,[13]; at 33.0 µM,66%
same,growth inhibition,[13]; at 100.0 µM,85% (active)
same,growth inhibition,[14]; at 1.2 µM,-29%
same,growth inhibition,[14]; at 3.7 µM,-18%
same,growth inhibition,[14]; [15],100% (active)
same,growth inhibition,[14]; at 11.0 µM,26%
same,growth inhibition,[14]; at 33.0 µM,94% (active)
same,growth inhibition,[14]; [16],100% (active)
same,growth inhibition,[14]; at 50.0 µM,81.6% (active)
same,growth inhibition,[14]; at 100.0 µM,96% (active)
same,growth inhibition,[1]; at 1.2 µM,-10%
same,growth inhibition,[1]; at 3.7 µM,20%
same,growth inhibition,[1]; [15],100% (active)
same,growth inhibition,[1]; at 11.0 µM,14%
same,growth inhibition,[1]; at 33.0 µM,66%
same,growth inhibition,[1]; [16],100% (active)
same,growth inhibition,[1]; at 50.0 µM,82.9% (active)
same,growth inhibition,[1]; at 100.0 µM,96% (active)
same,growth inhibition,[2]; at 1.2 µM,12%
same,growth inhibition,[2]; at 3.7 µM,1%
same,growth inhibition,[2]; at 11.0 µM,62%
same,growth inhibition,[2]; at 33.0 µM,95% (active)
same,growth inhibition,[2]; at 100.0 µM,97% (active)
same,growth inhibition,[3]; [15],-1%
same,growth inhibition,[3]; [16],98% (active)
same,growth inhibition,[3]; at 50.0 µM,85.6% (active)
same,growth inhibition,[4]; at 1.2 µM,1%
same,growth inhibition,[4]; at 3.7 µM,-17%
same,growth inhibition,[4]; at 11.0 µM,17%
same,growth inhibition,[4]; at 33.0 µM,77% (active)
same,growth inhibition,[4]; at 100.0 µM,88% (active)
same,growth inhibition,[5]; [15],41%
same,growth inhibition,[5]; [16],97% (active)
same,growth inhibition,[5]; at 50.0 µM,75.2% (active)
same,growth inhibition,[6]; at 1.2 µM,-3%
same,growth inhibition,[6]; at 3.7 µM,15%
same,growth inhibition,[6]; [15],40%
same,growth inhibition,[6]; at 11.0 µM,61%
same,growth inhibition,[6]; at 33.0 µM,95% (active)
same,growth inhibition,[6]; [16],97% (active)
same,growth inhibition,[6]; at 50.0 µM,87.1% (active)
same,growth inhibition,[6]; at 100.0 µM,96% (active)
same,growth inhibition,[7]; at 1.2 µM,-27%
same,growth inhibition,[7]; at 3.7 µM,-12%
same,growth inhibition,[7]; at 11.0 µM,3%
same,growth inhibition,[7]; at 33.0 µM,86% (active)
same,growth inhibition,[7]; at 100.0 µM,94% (active)
same,growth inhibition,[8]; at 1.2 µM,33%
same,growth inhibition,[8]; at 3.7 µM,10%
same,growth inhibition,[8]; at 11.0 µM,60%
same,growth inhibition,[8]; at 33.0 µM,93% (active)
same,growth inhibition,[8]; at 100.0 µM,96% (active)
same,growth inhibition,[9]; [15],100% (active)
same,growth inhibition,[9]; [16],100% (active)
same,growth inhibition,[9]; at 50.0 µM,83.2% (active)
same,growth inhibition,[10]; at 1.2 µM,-16%
same,growth inhibition,[10]; at 3.7 µM,-10%
same,growth inhibition,[10]; at 11.0 µM,-1%
same,growth inhibition,[10]; at 33.0 µM,83% (active)
same,growth inhibition,[10]; at 100.0 µM,91% (active)
